Screening data (PubChem)
hcDAF-12 act – H. contortus DAF-12 nuclear receptor activators, primary screen, cell-based, luminescence, HEK293, lit1-tk-luc reporter; activation, % at 6.8 µM; HEK293 hcDAF-12 lit1-tk-luc reporter; 0% DMSO, 100% Δ7-dafachronic acid; 370,000 compounds, 1.4% hits; AID 652067, 2013;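 active = activation above the mean of all tested compounds plus 3 SD, cut at about 5.5% in these data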;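 note: 100% = response to 3 µM Δ7-dafachronic acid high control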
DAX1 inh-1 – DAX1 (NR0B1) inhibitors, primary screen, cell-based, HEK293, Gal4-DAX1, luciferase luminescence; Nuclear receptor subfamily 0 group B member 1 (Homo sapiens), P51843; HEK293 Gal4-DAX1 luciferase reporter; inhibition, % at 6.75 µM; 340,000 compounds, 0.99% hits;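 active = inhibition above the mean over all tested compounds plus 3 SD, cut at about 4.2% in these data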;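 note: 0% = DAX1-transfected cells with DMSO and 100% = empty-vector control cells with DMSO; inhibition shows as a rise in luminescence from relieved DAX1 repression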
Target sequence (P51843 207-470 limits assumed): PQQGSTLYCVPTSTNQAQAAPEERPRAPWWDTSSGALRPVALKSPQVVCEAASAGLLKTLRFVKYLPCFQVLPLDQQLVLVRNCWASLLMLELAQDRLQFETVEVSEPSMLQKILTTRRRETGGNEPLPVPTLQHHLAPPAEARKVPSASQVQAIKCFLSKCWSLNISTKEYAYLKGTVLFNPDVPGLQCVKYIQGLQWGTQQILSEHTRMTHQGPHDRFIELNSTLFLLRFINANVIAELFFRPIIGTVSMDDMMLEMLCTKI
DAX1 inh-2 – DAX1 (NR0B1) inhibitors on StAR promoter, primary screen, cell-based, luminescence, SF-1 (NR5A1), full-length DAX-1; HEK293T StAR-luciferase reporter, SF-1/DAX-1 repression relief; inhibition, % at 6.8 µM; 370,000 compounds, 1.1% hits;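 active = inhibition above the mean over all tested compounds plus 3 SD, cut at about 3.6% in these data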;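 note: 0% = DAX-1 cells with DMSO and 100% = cells lacking DAX-1 with DMSO; higher inhibition means more luminescence from relief of DAX-1 repression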
ssDAF12 agonist – S. stercoralis DAF-12 nuclear receptor activators, primary screen, cell-based, luminescence, HEK293, GRIP1 co-expression, lit1-tk-luc; HEK293 ssDAF-12/GRIP1 lit1-tk-luc reporter; % of 3 µM dafachronic acid response; activation, % at 6.8 µM; 370,000 compounds, 1% hits; AID 652126, 2013;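 active = activation above the mean over all tested compounds plus 3 SD, cut at about 0.9% in these data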;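 note: 0% = DMSO-only wells and 100% = 3 µM delta7-dafachronic acid wells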
hgDAF12 agonist – H. glycines DAF-12 receptor agonists, primary screen, cell-based, luminescence, HEK293, GAL4 fusion, UAS-luciferase | Nuclear hormone receptor DAF-12 (Heterodera glycines), GAL4 fusion | HEK293 GAL4-hgDAF12 UAS-luciferase reporter, agonist luminescence; normalized to butyrate control | activation, % at 6.8 µM | 370,000 compounds, 1.8% hits;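 active = activation above a cutoff set at the mean of all screened compounds plus 3 SD, cut at about 10% in these data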;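 note: 0% = DMSO wells and 100% = sodium butyrate wells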
LXRb hcDAF ctr – LXR agonists, Gal4 luciferase reporter, confirmation, counter-screen for hcDAF-12 agonist project, cell-based, luminescence, HEK293, H. contortus campaign. shares compounds with hcDAF-12 act. HEK293 Gal4-LXR tk-luc reporter, 24 h; normalized: DMSO 0%, positive control 100%. activation, % at 6.8 µM. 3,400 tested, under 10 active. AID 743027, 2013;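 active = mean percent activation of the reporter above a cutoff set as the average over tested compounds plus their standard deviation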
Target sequence (P55055 whole entry, looked up, the tested form may be a part): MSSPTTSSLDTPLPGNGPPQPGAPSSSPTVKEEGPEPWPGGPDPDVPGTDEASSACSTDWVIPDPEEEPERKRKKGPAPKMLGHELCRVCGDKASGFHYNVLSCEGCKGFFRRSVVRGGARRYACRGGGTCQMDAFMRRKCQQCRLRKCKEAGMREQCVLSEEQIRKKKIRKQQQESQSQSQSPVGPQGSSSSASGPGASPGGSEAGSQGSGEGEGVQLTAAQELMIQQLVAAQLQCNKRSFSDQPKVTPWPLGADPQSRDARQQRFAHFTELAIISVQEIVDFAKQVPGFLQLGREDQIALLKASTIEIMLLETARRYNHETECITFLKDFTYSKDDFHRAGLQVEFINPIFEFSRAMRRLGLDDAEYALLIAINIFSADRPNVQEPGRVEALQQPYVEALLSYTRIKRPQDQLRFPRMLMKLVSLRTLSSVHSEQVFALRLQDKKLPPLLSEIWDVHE
hcDAF12 conf – H. contortus DAF-12 receptor agonists, confirmation, cell-based, luminescence, HEK293, lit1-tk-luc, triplicate; shares compounds with hcDAF-12 act; HEK293 hcDAF-12 lit1-tk-luc reporter; % of Δ7-dafachronic acid response; activation, % at 6.8 µM; 3,400 compounds, 61% hits; AID 743032, 2013;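 active = mean activation across triplicate tests above the threshold derived from the earlier primary screen, cut at about 5.5% in these data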;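 note: 0% = DMSO only wells and 100% = 3 µM Δ7-dafachronic acid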
hgDAF12 conf – H. glycines DAF-12 receptor agonists, confirmation, cell-based, luminescence, HEK293, GAL4-LBD fusion. shares compounds with hgDAF12 agonist. HEK293 GAL4-hgDAF12 luciferase reporter, agonist mode; percent of butyrate response. 3,300 compounds, 80% hits. activation, % at 6.8 µM;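 active = mean activation over triplicate wells above the hit cutoff derived from the earlier primary screen, cut at about 11% in these data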;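 note: 0% = DMSO low control and 100% = 2 mM sodium butyrate high control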
LXRb DAF12 ctr – LXR agonists, Gal4 luciferase reporter, confirmation, counter-screen for hgDAF-12 agonist project, cell-based, luminescence, HEK293, H. glycines campaign; activation, % at 6.8 µM; AID 743051, 2013; shares compounds with hgDAF12 agonist; 3,300 tested, under 10 active; 24 h;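 active = mean activation of the triplicate above a set limit carried over from the primary screen, none filed active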
* = called active by the depositor; . = no result shown; ! = repeats disagree. The list is not random: actives were taken first. Their share in the collection is about 4.1%.

SMILES | hcDAF-12 act | DAX1 inh-1 | DAX1 inh-2 | ssDAF12 agonist | hgDAF12 agonist | LXRb hcDAF ctr | hcDAF12 conf | hgDAF12 conf | LXRb DAF12 ctr
Cc1cccc(/C(N)=N/OC(=O)c2ccco2)c1 | 6.6* | 1.4 | 3.7* | 1.4* | 18.1* | 1.0 | 3.7 | 19.5* | 1.0
Nc1ccccc1SCc1cn2ccccc2n1 | 7.4* | 0.8 | 4.2* | 1.4* | 14.2* | 0.7 | 4.8 | 13.9* | 0.5
O=C(Nc1nc2c(s1)CCCC2)c1ccc(Br)o1 | 12.6* | 0.4 | 2.3 | 1.3* | 16.2* | 1.9 | 10.4* | 18.4* | 1.1
Cc1ccc(COc2ccc(C)nc2[N+](=O)[O-])cc1 | 9.6* | . | 1.6 | -0.1 | 13.9* | 1.4 | 7.3* | 14.3* | 1.0
CCn1c(=O)cc(SCC(=O)N2CCCCC2)c2ccccc21 | 0.2 | 1.2 | -0.3 | -0.8 | -0.1 | . | . | . | .
c1cncc(-c2noc(-c3ccc4ccccc4c3)n2)c1 | 8.8* | -0.1 | 2.6 | 1.0* | 16.6* | 1.2 | 5.0 | 18.6* | 1.2
CCCc1nc2c3ccccc3ccn2c1Cc1ccccc1 | 7.0* | . | 4.1* | 1.3* | 23.1* | 0.9 | 11.9* | 16.5* | 0.6
COc1cc2ccccc2cc1C(=O)Nc1ccc(C)cc1 | 17.3* | 5.9* | 1.3 | 1.0* | 19.0* | 0.7 | 11.8* | 20.3* | 0.6
Cc1ccc(NC(=O)c2cc3ccccc3oc2=N)cc1 | 10.9* | 2.4 | 3.7* | 0.9* | 14.2* | 1.1 | 16.6* | 6.7 | 0.6
Nc1cccn2c(-c3ccc(Cl)cc3)cnc12 | 7.4* | 1.9 | 2.9 | 0.8 | 16.3* | 1.3 | 10.1* | 17.8* | 0.6
CCN(C(=O)COC(=O)c1ccc(Br)o1)C1CCCCC1 | -1.2 | 1.4 | 0.1 | -0.6 | 0.3 | . | . | . | .
O=C(O)c1ccc(COc2ccccc2/C=C2/NC(=O)N(c3cccc(Cl)c3)C2=O)cc1 | -2.8 | -0.3 | 0.1 | -0.1 | -1.1 | . | . | . | .
O=C(O)C(=O)/C(=C\c1ccsc1)c1ccc2ccccc2n1 | 23.3* | 2.4 | 3.0 | 3.2* | 16.5* | 1.0 | 13.6* | 20.4* | 0.6
O=C(N1CCC(Cc2ccccc2)CC1)n1ncc(C(O)(c2ccccc2)c2ccccc2)n1 | -4.0 | . | . | -2.2 | -10.3 | . | . | . | .
C=CCNc1ccc2c(c1)OC[C@@H](CC(C)C)NS2(=O)=O | 0.3 | . | 0.7 | -1.2 | 2.2 | . | . | . | .
COc1cccc(-c2cnc3c(NC=O)cc(-c4ccc(OC)cc4OC)cn23)c1 | -1.9 | . | -0.1 | -1.3 | -8.5 | . | . | . | .
CCOc1ccc(NC(=O)CN(C)C(=O)c2c(-c3c(F)cccc3Cl)noc2C)cc1OCC | -1.6 | -1.6 | -1.2 | -0.9 | -3.2 | . | . | . | .
CCCCOc1ccc(C(=O)Nc2ccc3c(c2)OCO3)cc1 | 2.3 | 2.0 | 1.2 | -1.1 | 1.5 | . | . | . | .
CN(Cc1c(C(=O)N2CCCCCCC2)nc2ccc(Cl)cn12)C1CCOC1 (stereo not given) | -1.8 | 0.6 | -0.2 | -1.1 | 0.8 | . | . | . | .
COCCN1Cc2cc(C(=O)OC)c3c(c2C1=O)c1cc(F)ccc1n3S(=O)(=O)c1cccc(C)c1 | -0.8 | . | -0.6 | -1.2 | -0.2 | . | . | . | .
Cc1ccc(-c2nc(N/N=C/c3cccnc3)c3ccccc3n2)cc1 | 13.2* | -1.9 | 1.2 | 2.9* | 13.8* | 1.6 | 12.3* | 20.6* | 1.1
CCSc1cc(C)nc2c(-c3ccccc3)cnn12 | 13.4* | 3.8 | 4.0* | 2.4* | 17.5* | 1.1 | 10.9* | 15.4* | 0.8
CN(C)c1ccc(/C=C/c2nc3ccccc3c(=O)[nH]2)cc1 | 6.6* | 3.2 | 2.6 | 0.6 | 18.5* | 1.6 | 8.1* | 5.3 | 1.1
Cc1cc(C)cc(NC(=O)C(=O)NCCCN2CCOCC2)c1 | -1.1 | -0.3 | -0.1 | -1.2 | -1.7 | . | . | . | .
Cc1ccc2c(c1)Oc1ccc(NC(=O)CCl)cc1C(=O)N2 | -5.9 | -3.6 | -4.0 | -1.4 | -12.5 | . | . | . | .
SMILES | hcDAF-12 act | DAX1 inh-1 | DAX1 inh-2 | ssDAF12 agonist | hgDAF12 agonist | LXRb hcDAF ctr | hcDAF12 conf | hgDAF12 conf | LXRb DAF12 ctr
CC(=O)/C(N=Nc1ccc(C(=O)O)cc1[N+](=O)[O-])=C(\C)O | -0.9 | -0.1 | 0.6 | -1.2 | 0.1 | . | . | . | .
Cc1ccc(NC(=O)c2ccc(C)cc2)cc1 | 7.8* | -1.9 | 2.8 | 0.5 | 13.9* | 1.1 | 5.7* | 21.4* | 1.1
C/C(=N\Nc1nncc2ccccc12)c1ccc(O)cc1 | 7.0* | -0.9 | 1.8 | 0.6 | 16.1* | 1.3 | 3.5 | 9.4 | 0.7
COC(CNC(=O)[C@H](Cc1ccccc1)NCC(=O)NC1CCCCC1)OC | 1.4 | . | . | -1.7 | 0.3 | . | . | . | .
Cc1ccc(C(=O)Nc2nc3c(s2)CCCC3)o1 | 10.8* | 2.4 | 3.8* | -0.2 | 13.4* | 1.9 | 7.0* | 16.2* | 1.0
O=C(CCC(=O)CCN1CCCCC1)CCN1CCCCC1 | 0.6 | 1.6 | 0.3 | -0.3 | 2.5 | . | . | . | .
O=C1NC(=O)C(=O)N1 | -1.4 | 2.0 | 0.5 | -0.5 | 0.5 | . | . | . | .
N/C(=N\OC(=O)c1ccc(F)cc1)c1nonc1N | -0.4 | -0.2 | 0.9 | -0.5 | 4.0 | . | . | . | .
O=C1Nc2ccccc2SC1=Cc1ccccc1 | 5.2 | 1.8 | 0.8 | -0.5 | 2.0 | . | . | . | .
Cc1cccc(/C(N)=N/OC(=O)c2cccs2)c1 | 7.9* | 3.5 | 3.5 | 1.8* | 15.3* | 0.8 | 5.7* | 16.9* | 0.8
CC(=O)C1=C(C)N(Cc2ccc(F)cc2)C(=S)NC1c1cccc(F)c1 (stereo not given) | -1.2 | . | 0.5 | -1.2 | 0.6 | . | . | . | .
